Out of some 5,500 compounds screened, about 2,000 (36%) were called active. About 18% were inconclusive and are not listed. No stated cut-off is given here; in the data, active means normalized growth mostly below about 0.91 (no sharp cut-off); inconclusive means no clear call, values can overlap the other calls; inactive means mostly above about 0.92. The list shows a part of the results.
Test: chemical genetic growth profiling, strain panel (AID 1159580);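 further: tested at 20 µM; growth read once vehicle control cultures reached saturation at 30 °C; 1 = growth at the plate median or of vehicle wells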
Conditions: growth OD

Measured: normalized growth

CCCCCCCCCCCCCCCCCCOCC(O)CO (stereo not drawn)
inactive: S. cerevisiae deletion strains, locus YJR043C, strain POL32, stronger effect = lower value 1.01 | S. cerevisiae deletion strains, locus YJR066W, strain TOR1, stronger effect = lower value 0.965 | S. cerevisiae deletion strains, locus YKL009W, strain mrt4, stronger effect = lower value 1.04 | S. cerevisiae deletion strains, locus YKL068W, stronger effect = lower value 1.01 | S. cerevisiae deletion strains, locus YKL085W, strain MDH1 (second series), stronger effect = lower value 0.986 | S. cerevisiae deletion strains, locus YKL085W, strain MDH1, stronger effect = lower value 0.986 | S. cerevisiae deletion strains, locus YKL160W, strain elf1, stronger effect = lower value 1.01 | S. cerevisiae deletion strains, locus YKR001C, strain vps1, stronger effect = lower value 1.04 | S. cerevisiae deletion strains, locus YKR026C, strain gcn3, stronger effect = lower value 1 | S. cerevisiae deletion strains, locus YKR091W, strain srl3, stronger effect = lower value 0.995 | S. cerevisiae deletion strains, locus YLL001W, strain dnm1, stronger effect = lower value 0.997 | S. cerevisiae deletion strains, locus YLL026W, stronger effect = lower value 0.983 | S. cerevisiae deletion strains, locus YLL041C, strain sdh2, stronger effect = lower value 0.997 | S. cerevisiae deletion strains, locus YLR027C, strain aat2, stronger effect = lower value 0.998 | S. cerevisiae deletion strains, locus YLR039C, strain RIC1, stronger effect = lower value 1.04 | S. cerevisiae deletion strains, locus YLR058C, strain SHM2, stronger effect = lower value 0.999 | S. cerevisiae deletion strains, locus YLR102C, strain apc9, stronger effect = lower value 1.01 | S. cerevisiae deletion strains, locus YLR113W, strain HOG1, stronger effect = lower value 0.995 | S. cerevisiae deletion strains, locus YLR221C, strain rsa3, stronger effect = lower value 1 | S. cerevisiae deletion strains, locus YLR258W, strain gsy2, stronger effect = lower value 0.975 | S. cerevisiae deletion strains, locus YLR262C, strain YPT6 (second series), stronger effect = lower value 1 | S. cerevisiae deletion strains, locus YLR262C, strain YPT6, stronger effect = lower value 1.01 | S. cerevisiae deletion strains, locus YLR268W, strain sec22, stronger effect = lower value 1.05 | S. cerevisiae deletion strains, locus YLR320W, strain mms22, stronger effect = lower value 0.979 | S. cerevisiae deletion strains, locus YLR330W, strain CHS5, stronger effect = lower value 1.02 | S. cerevisiae deletion strains, locus YLR342W, strain FKS1 (second series), stronger effect = lower value 1.04 | S. cerevisiae deletion strains, locus YLR342W, strain FKS1, stronger effect = lower value 0.987 | S. cerevisiae deletion strains, locus YLR357W, strain rsc2, stronger effect = lower value 0.932 | S. cerevisiae deletion strains, locus YLR370C, strain arc18, stronger effect = lower value 0.998 | S. cerevisiae deletion strains, locus YLR371W, strain rom2, stronger effect = lower value 1.02 | S. cerevisiae deletion strains, locus YLR384C, strain iki3, stronger effect = lower value 0.986 | S. cerevisiae deletion strains, locus YLR418C, strain cdc73, stronger effect = lower value 0.976 | S. cerevisiae deletion strains, locus YML016C, strain PPZ1, stronger effect = lower value 1.01 | S. cerevisiae deletion strains, locus YML032C, strain rad52, stronger effect = lower value 0.983 | S. cerevisiae deletion strains, locus YML120C, strain ndi1, stronger effect = lower value 1.01 | S. cerevisiae deletion strains, locus YML124C, strain tub3, stronger effect = lower value 1 | S. cerevisiae deletion strains, locus YMR058W, strain fet3, stronger effect = lower value 0.999 | S. cerevisiae deletion strains, locus YMR078C, strain ctf18, stronger effect = lower value 1 | S. cerevisiae deletion strains, locus YMR125W, strain sto1, stronger effect = lower value 0.955 | S. cerevisiae deletion strains, locus YMR129W, stronger effect = lower value 0.989 | S. cerevisiae deletion strains, locus YMR205C, strain PFK2, stronger effect = lower value 0.96 | S. cerevisiae deletion strains, locus YMR223W, strain ubp8, stronger effect = lower value 1.01 | S. cerevisiae deletion strains, locus YMR231W, strain pep5, stronger effect = lower value 0.993 | S. cerevisiae deletion strains, locus YMR263W, strain SAP30, stronger effect = lower value 1 | S. cerevisiae deletion strains, locus YMR307W, strain GAS1, stronger effect = lower value 1.01 | S. cerevisiae deletion strains, locus YNL067W, strain RPL9B, stronger effect = lower value 1.01 | S. cerevisiae deletion strains, locus YNL071W, strain lat1, stronger effect = lower value 1 | S. cerevisiae deletion strains, locus YNL128W, strain TEP1, stronger effect = lower value 1.02 | S. cerevisiae deletion strains, locus YNL183C, strain NPR1, stronger effect = lower value 0.974 | S. cerevisiae deletion strains, locus YNL209W, strain ssb2, stronger effect = lower value 0.999 | S. cerevisiae deletion strains, locus YNL233W, strain BNI4, stronger effect = lower value 1.01 | S. cerevisiae deletion strains, locus YNL248C, strain rpa49, stronger effect = lower value 1.01 | S. cerevisiae deletion strains, locus YNL250W, strain rad50, stronger effect = lower value 1 | S. cerevisiae deletion strains, locus YNL271C, strain bni1, stronger effect = lower value 1 | S. cerevisiae deletion strains, locus YNL298W, strain CLA4, stronger effect = lower value 1 | S. cerevisiae deletion strains, locus YNL307C, strain MCK1, stronger effect = lower value 1.01 | S. cerevisiae deletion strains, locus YNL322C, strain KRE1 (second series), stronger effect = lower value 0.998 | S. cerevisiae deletion strains, locus YNR049C, strain mso1, stronger effect = lower value 0.995 | S. cerevisiae deletion strains, locus YNR052C, strain pop2, stronger effect = lower value 0.999 | S. cerevisiae deletion strains, locus YOL012C, strain htz1 0.72 | S. cerevisiae deletion strains, locus YOL147C, strain pex11, stronger effect = lower value 1 | S. cerevisiae deletion strains, locus YOR001W, strain rrp6, stronger effect = lower value 0.996 | S. cerevisiae deletion strains, locus YOR061W, strain CKA2, stronger effect = lower value 1 | S. cerevisiae deletion strains, locus YOR069W, strain VPS5, stronger effect = lower value 1.01 | S. cerevisiae deletion strains, locus YOR070C, strain gyp1, stronger effect = lower value 0.997 | S. cerevisiae deletion strains, locus YOR080W, strain dia2, stronger effect = lower value 0.977 | S. cerevisiae deletion strains, locus YOR083W, strain WHI5, stronger effect = lower value 1.02 | S. cerevisiae deletion strains, locus YOR106W, strain vam3, stronger effect = lower value 1.01 | S. cerevisiae deletion strains, locus YOR136W, strain idh2, stronger effect = lower value 1.02 | S. cerevisiae deletion strains, locus YOR144C, strain elg1, stronger effect = lower value 1.01 | S. cerevisiae deletion strains, locus YOR184W, strain ser1, stronger effect = lower value 0.995 | S. cerevisiae deletion strains, locus YOR231W, strain MKK1, stronger effect = lower value 1 | S. cerevisiae deletion strains, locus YOR265W, strain rbl2, stronger effect = lower value 0.987 | S. cerevisiae deletion strains, locus YOR270C, strain vph1, stronger effect = lower value 1.03 | S. cerevisiae deletion strains, locus YOR290C, strain snf2, stronger effect = lower value 0.973 | S. cerevisiae deletion strains, locus YOR316C, strain cot1, stronger effect = lower value 0.997 | S. cerevisiae deletion strains, locus YPL051W, strain arl3, stronger effect = lower value 1.01 | S. cerevisiae deletion strains, locus YPL078C, strain atp4, stronger effect = lower value 1.01 | S. cerevisiae deletion strains, locus YPL106C, strain sse1, stronger effect = lower value 0.953 | S. cerevisiae deletion strains, locus YPL240C, strain hsp82, stronger effect = lower value 0.985 | S. cerevisiae deletion strains, locus YPL241C, strain CIN2, stronger effect = lower value 0.998 | S. cerevisiae deletion strains, locus YPL256C, strain CLN2, stronger effect = lower value 0.983 | S. cerevisiae deletion strains, locus YPR119W, strain clb2, stronger effect = lower value 1 | S. cerevisiae deletion strains, locus YPR141C, strain kar3, stronger effect = lower value 1 | S. cerevisiae deletion strains, locus YPR163C, strain tif3, stronger effect = lower value 1.02 | S. cerevisiae deletion strains, locus YPR167C, strain met16, stronger effect = lower value 1.02 | S. cerevisiae deletion strains, strain wtn01, stronger effect = lower value 1.04 | S. cerevisiae strains, strain wild type, stronger effect = lower value 0.995
